The results in this text go back to PubChem BioAssay AID624045 (National Center for Advancing Translational Sciences (NCATS), 2012).

Calls of active or inactive are those of the source. The call rests on the fitted dose curve; in most records, active means well fitted inhibition curve with a large enough effect; inactive means flat fitted curve, though single readings scatter.

For the test, the target named is Dual specificity tyrosine-phosphorylation-regulated kinase 1A (Homo sapiens) (UniProt Q13627). Nature of the test: Reaction Biology data for inhibitors of DYRK1A: Probe SAR. As to conditions: Reaction Biology DYRK1A kinase assay, 10 uM ATP; series mostly up to 10 µM. From the text:
Alternative splicing of pre-mRNAs plays a major role in the regulation of eukaryotic gene expression. Alternative splicing is now thought to be one of the primary reasons for the complexity of higher organisms leading to an average of three protein isoforms per gene. Aberrant splicing can lead to a number of diseases and is known to play a role in rare genetic diseases such as progeria syndrome. Hutchinson-Gilford Progeria Syndrome (HGPS) is a pediatric premature aging disease caused by a spontaneous mutation in the lamin A/C (LMNA) gene due to a single point mutation in the lamin A gene effecting 1 in 4 million people. To identify both specific splicing modulators of the lamin A gene as well as general splicing modulators, a cell-based HTS assay was developed using a minigene reporter system (AIDs, 1459 & 1487). […] This AID summarizes the characterization of lead compounds in Dyrk1a. NIH Molecular Libraries Probe Production Centers Network [MLPCN] NIH Chemical Genomics Center [NCGC] MLPCN Grant: MH084827 Assay Submitter (PI): Tom Misteli
Compound IC50s were determined at Reaction Biology (http://www.reactionbiology.com) with ten concentration points starting at 10 uM in the assay using a 3-fold dilution series. The control compound staurosporine was also tested in the 10-dose IC50 mode with the same 3-fold serial dilution, again starting at 10 uM. All kinase reactions were performed using 10 uM ATP in the assay. 100% activity was taken from kinase reactions with DMSO alone (the vehicle used for compound stock solutions).
Take `Clc1ccc(Nc2nccc(-c3ccc4c(c3)OCO4)n2)cc1`: the Potency was 273 nM (active).
The figure for `COc1cccc(-c2ccnc(NCc3ccc(Cl)c(Cl)c3)n2)c1` is 4650 nM (active).
The figure for `c1cncc(CNc2ccnc(-c3ccc4[nH]ncc4c3)n2)c1` is 349 nM (active); for `FC(F)(F)c1cc(Br)cc(Nc2nccc(-c3ccc4c(c3)OCO4)n2)c1` it is 107 nM (active); for `Clc1ccc(CNc2ncncc2-c2ccc3c(c2)OCO3)cc1` it is 4580 nM (active).
In the case of `COc1ccc(-c2ccnc(NCc3ccc(Cl)c(Cl)c3)n2)cc1OC` it was “inactive”.
Consider `Clc1ccc(CNc2ccnc(-c3ccc4c(c3)OCO4)n2)cc1Cl`, for which the Potency entry is “inactive”.
In the case of `Clc1ccc(CNc2nccc(-c3ccc4c(c3)OCO4)n2)cc1Cl` it was 26.3 nM (active).
Take `Cc1nc(CN(C)c2ncnc3ccc(-c4ccc5[nH]ncc5c4)cc23)cs1`: the Potency was 64.1 nM (active).
In the case of `O=[N+]([O-])c1cc(Nc2nccc(-c3ccc4c(c3)OCO4)n2)cc(C(F)(F)F)c1` it was 24.1 nM (active); in that of `c1cc(-c2ccc3c(c2)OCO3)nc(Nc2ccc3c(c2)OCO3)n1`, 24.9 nM (active).
In the case of `COc1cccc(-c2ccnc(NCc3ccc(Cl)cc3)n2)c1` it was 6360 nM (active); in that of `Clc1cc(Cl)cc(CNc2ncncc2-c2ccc3c(c2)OCO3)c1`, 282 nM (active).
Turning to `Cc1nc(CNc2ncnc3ccc(-c4ccc5c(c4)OCO5)cc23)cs1`, the Potency was 33.3 nM (active).
In the case of `Clc1ccc(CNc2ncncc2-c2ccc3c(c2)OCO3)cc1Cl` it was 3450 nM (active); in that of `c1cncc(CNc2nccc(-c3ccc4[nH]ncc4c3)n2)c1`, 60.8 nM (active).
In the case of `Cc1c(-c2ccnc(NCc3cccnc3)n2)sc(=O)n1C` it was 29.3 nM (active).
In the case of `c1cncc(CNc2nccc(-c3ccc4c(c3)OCO4)n2)c1` it was 7.1 nM (active); in that of `c1nc(NCC2CCCO2)c2cc(-c3ccc4c(c3)OCO4)ccc2n1` (configuration not stated), 24.3 nM (active); in that of `COc1ccc(-c2ccnc(NCc3ccc(Cl)cc3)n2)cc1`, 558 nM (active).
Take `c1cncc(CNc2ccnc(-c3ccc4cn[nH]c4c3)n2)c1`: the Potency was 1430 nM (active).
The figure for `FC(F)(F)c1cccc(Nc2nccc(-c3ccc4c(c3)OCO4)n2)c1` is 10.4 nM (active); for `Cc1c(-c2ccnc(NCc3ccc(Cl)cc3)n2)sc(=O)n1C` it is 62.9 nM (active).
The figure for `Clc1ccc(CNc2nccc(-c3ccc4c(c3)OCCO4)n2)cc1Cl` is 18.2 nM (active).
In the case of `Cc1nc(CN(C)c2ncnc3ccc(-c4ccc5c(c4)OCO5)cc23)cs1` it was 5.2 nM (active).
`c1cncc(CNc2ncncc2-c2ccc3c(c2)OCO3)c1`: the Potency result was “inactive”.
The figure for `Clc1ccc(CNc2ccnc(-c3ccc4[nH]ncc4c3)n2)cc1Cl` is 2350 nM (active); for `Brc1cc(Br)cc(CNc2nccc(-c3ccc4c(c3)OCO4)n2)c1` it is 10.7 nM (active).
In the case of `Clc1ccc(CNc2nccc(-c3ccc4cn[nH]c4c3)n2)cc1Cl` it was 169 nM (active); in that of `Clc1ccc(CNc2nccc(-c3ccc4[nH]ncc4c3)n2)cc1Cl`, 128 nM (active); in that of `COc1ccc(-c2ccnc(NCc3ccc(Cl)c(Cl)c3)n2)cc1`, 203 nM (active).
Take `Brc1ccc(CNc2nccc(-c3ccc4c(c3)OCO4)n2)cc1Br`: the Potency was 79.3 nM (active).
